# Paper PMC7862700, “An all-to-all approach to the identification of sequence-specific readers for epigenetic DNA modifications on cytosine”
# Key:
# Assay in all cases: DAPPL (digital affinity profiling via proximity ligation, sequencing); 10 mM Tris-HCl pH 7.5, 50 mM NaCl, 1 mM DTT, 4% glycerol, room temperature, 30 min; GST-TFs on glutathione beads, 16-mer random dsDNA library, 0.1% formaldehyde crosslink after washing; high values mean tight binding
# FLI1 = molecular target: T1, FLI1 (Homo sapiens, UniProt Q01543 1-452); settings: protein: recombinant; tags: N-terminal GST; dsDNA, one strand shown
# T1 sequence: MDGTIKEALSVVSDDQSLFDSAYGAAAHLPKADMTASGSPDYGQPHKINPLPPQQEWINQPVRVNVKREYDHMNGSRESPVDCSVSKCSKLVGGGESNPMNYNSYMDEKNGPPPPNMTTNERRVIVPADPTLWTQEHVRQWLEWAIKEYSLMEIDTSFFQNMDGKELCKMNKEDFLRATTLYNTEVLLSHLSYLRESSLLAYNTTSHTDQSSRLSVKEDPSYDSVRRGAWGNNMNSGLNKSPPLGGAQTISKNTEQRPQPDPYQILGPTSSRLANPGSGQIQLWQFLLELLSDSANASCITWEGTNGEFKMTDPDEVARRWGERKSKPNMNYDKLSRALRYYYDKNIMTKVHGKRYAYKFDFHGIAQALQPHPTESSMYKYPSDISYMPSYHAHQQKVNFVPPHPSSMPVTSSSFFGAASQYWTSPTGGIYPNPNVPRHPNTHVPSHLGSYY
# Method in brief: (§1)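 Binding signal is given per hexamer as its read frequency for a factor divided by its frequency in the tag-only sample. GST-fused human transcription factors were expressed in yeast, captured on glutathione beads, barcoded with DNA and pooled with that sample, then incubated with 200 nmole of a 16-mer random double-stranded DNA library in Tris/NaCl/DTT/glycerol buffer for 30 min at room temperature. The pools were then washed, crosslinked, proximity-ligated, amplified by PCR and sequenced on an Illumina NextSeq500.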
# ELK1 = molecular target: T2, ELK1 (Homo sapiens, UniProt P19419 1-428); settings: protein: recombinant; tags: N-terminal GST; dsDNA, one strand shown
# T2 sequence: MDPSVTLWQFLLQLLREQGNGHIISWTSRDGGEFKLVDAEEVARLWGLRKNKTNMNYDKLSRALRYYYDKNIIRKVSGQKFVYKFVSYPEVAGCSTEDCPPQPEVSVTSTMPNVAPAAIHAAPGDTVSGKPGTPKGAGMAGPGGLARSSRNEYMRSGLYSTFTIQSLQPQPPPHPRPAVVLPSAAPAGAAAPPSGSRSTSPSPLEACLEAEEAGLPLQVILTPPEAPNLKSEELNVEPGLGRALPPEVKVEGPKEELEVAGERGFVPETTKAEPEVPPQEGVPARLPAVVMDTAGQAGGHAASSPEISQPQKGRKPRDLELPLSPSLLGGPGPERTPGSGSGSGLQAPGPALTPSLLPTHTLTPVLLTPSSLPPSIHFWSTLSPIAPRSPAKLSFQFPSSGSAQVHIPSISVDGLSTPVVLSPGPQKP
# Method in brief: as §1
# GABPA = molecular target: T3, GABPA (Homo sapiens, UniProt Q06546 1-454); settings: protein: recombinant; tags: N-terminal GST; dsDNA, one strand shown
# T3 sequence: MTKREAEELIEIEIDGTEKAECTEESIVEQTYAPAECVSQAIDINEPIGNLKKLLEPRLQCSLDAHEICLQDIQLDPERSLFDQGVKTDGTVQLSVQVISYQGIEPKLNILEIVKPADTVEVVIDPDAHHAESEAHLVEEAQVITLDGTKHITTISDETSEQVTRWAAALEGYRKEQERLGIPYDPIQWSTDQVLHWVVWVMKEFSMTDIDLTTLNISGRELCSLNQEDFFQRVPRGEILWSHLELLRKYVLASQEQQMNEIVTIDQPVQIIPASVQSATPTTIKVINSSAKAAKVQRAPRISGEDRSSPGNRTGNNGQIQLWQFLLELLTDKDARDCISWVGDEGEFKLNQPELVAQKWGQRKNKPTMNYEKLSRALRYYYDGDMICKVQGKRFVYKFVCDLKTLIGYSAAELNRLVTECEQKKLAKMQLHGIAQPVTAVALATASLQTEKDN
# Method in brief: as §1
# ERG = molecular target: T4, ERG (Homo sapiens, UniProt P11308 1-479); settings: protein: recombinant; tags: N-terminal GST; dsDNA, one strand shown
# T4 sequence: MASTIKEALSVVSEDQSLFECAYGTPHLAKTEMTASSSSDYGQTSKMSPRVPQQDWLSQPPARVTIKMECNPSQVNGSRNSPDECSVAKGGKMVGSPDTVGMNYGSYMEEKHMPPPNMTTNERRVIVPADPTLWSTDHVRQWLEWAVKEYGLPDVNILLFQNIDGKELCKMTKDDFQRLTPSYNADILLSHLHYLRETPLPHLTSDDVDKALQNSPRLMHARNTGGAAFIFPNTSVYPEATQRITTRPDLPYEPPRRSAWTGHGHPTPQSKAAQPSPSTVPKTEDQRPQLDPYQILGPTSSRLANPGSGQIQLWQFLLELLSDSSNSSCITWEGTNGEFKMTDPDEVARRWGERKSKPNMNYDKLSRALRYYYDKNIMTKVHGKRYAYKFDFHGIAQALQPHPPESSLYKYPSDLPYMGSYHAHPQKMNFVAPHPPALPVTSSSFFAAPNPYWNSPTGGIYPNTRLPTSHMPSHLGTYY
# Method in brief: as §1
# ELF1 = ELF1 (Homo sapiens, UniProt P32519 1-619); settings: protein: recombinant; tags: N-terminal GST; dsDNA, one strand shown
# Method in brief: as §1
# EHF = molecular target: T5, EHF (Homo sapiens, UniProt Q9NZC4 1-300); settings: protein: recombinant; tags: N-terminal GST; dsDNA, one strand shown
# T5 sequence: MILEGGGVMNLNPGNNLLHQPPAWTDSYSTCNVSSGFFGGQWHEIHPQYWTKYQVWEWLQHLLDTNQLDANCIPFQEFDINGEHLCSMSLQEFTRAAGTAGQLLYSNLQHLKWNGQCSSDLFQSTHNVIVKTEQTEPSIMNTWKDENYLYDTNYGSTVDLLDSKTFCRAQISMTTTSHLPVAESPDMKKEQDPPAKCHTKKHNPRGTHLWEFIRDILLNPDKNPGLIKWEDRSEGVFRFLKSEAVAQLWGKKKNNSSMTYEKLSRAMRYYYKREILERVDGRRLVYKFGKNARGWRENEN
# Method in brief: as §1
# SPI1 = SPI1 (Homo sapiens, UniProt P17947 1-270); settings: protein: recombinant; tags: N-terminal GST; dsDNA, one strand shown
# Method in brief: as §1
# SPIB = SPIB (Homo sapiens, UniProt Q01892 1-262); settings: protein: recombinant; tags: N-terminal GST; dsDNA, one strand shown
# Method in brief: as §1
# ELK3 = molecular target: T6, ELK3 (Homo sapiens, UniProt P41970 1-407); settings: protein: recombinant; tags: N-terminal GST; dsDNA, one strand shown
# T6 sequence: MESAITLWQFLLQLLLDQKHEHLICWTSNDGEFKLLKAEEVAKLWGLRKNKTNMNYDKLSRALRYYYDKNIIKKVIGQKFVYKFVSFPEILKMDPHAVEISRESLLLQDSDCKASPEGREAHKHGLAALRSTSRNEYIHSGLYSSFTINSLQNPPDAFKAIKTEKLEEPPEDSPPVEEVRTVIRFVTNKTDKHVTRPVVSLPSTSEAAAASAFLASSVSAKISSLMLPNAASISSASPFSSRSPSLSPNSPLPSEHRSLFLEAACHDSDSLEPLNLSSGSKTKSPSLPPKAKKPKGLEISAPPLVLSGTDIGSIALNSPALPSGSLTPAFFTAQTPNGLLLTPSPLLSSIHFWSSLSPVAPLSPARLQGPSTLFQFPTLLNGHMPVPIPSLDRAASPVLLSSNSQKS
# Method in brief: as §1
# FEV = molecular target: T7, FEV (Homo sapiens, UniProt Q99581 1-238); settings: protein: recombinant; tags: N-terminal GST; dsDNA, one strand shown
# T7 sequence: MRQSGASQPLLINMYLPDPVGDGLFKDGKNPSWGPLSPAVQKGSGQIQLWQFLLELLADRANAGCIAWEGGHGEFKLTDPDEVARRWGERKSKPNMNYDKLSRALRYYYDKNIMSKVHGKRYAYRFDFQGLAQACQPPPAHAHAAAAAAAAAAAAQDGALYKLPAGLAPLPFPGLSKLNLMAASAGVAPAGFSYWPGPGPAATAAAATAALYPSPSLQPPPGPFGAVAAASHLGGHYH
# Method in brief: as §1
# ETV5 = ETV5 (Homo sapiens, UniProt P41161 1-510); settings: protein: recombinant; tags: N-terminal GST; dsDNA, one strand shown
# Method in brief: as §1
# HSF1 = HSF1 (Homo sapiens, UniProt Q00613 1-529); settings: protein: recombinant; tags: N-terminal GST; chain copies: 3; dsDNA, one strand shown
# Method in brief: as §1
# SPIC = molecular target: T8, SPIC (Homo sapiens, UniProt Q8N5J4 1-248); settings: protein: recombinant; tags: N-terminal GST; dsDNA, one strand shown
# T8 sequence: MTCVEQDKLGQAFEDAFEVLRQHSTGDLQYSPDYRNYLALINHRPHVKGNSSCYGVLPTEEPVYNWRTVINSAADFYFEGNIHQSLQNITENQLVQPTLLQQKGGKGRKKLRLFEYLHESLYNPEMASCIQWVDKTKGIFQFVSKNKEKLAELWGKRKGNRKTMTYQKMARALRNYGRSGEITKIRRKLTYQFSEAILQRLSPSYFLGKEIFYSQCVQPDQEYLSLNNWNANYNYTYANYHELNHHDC
# Method in brief: as §1
# ELF4 = ELF4 (Homo sapiens, UniProt Q99607 1-663); settings: protein: recombinant; tags: N-terminal GST; dsDNA, one strand shown
# Method in brief: as §1
# ELK4 = molecular target: T9, ELK4 (Homo sapiens, UniProt P28324-2 1-405); settings: protein: recombinant; tags: N-terminal GST; dsDNA, one strand shown
# T9 sequence: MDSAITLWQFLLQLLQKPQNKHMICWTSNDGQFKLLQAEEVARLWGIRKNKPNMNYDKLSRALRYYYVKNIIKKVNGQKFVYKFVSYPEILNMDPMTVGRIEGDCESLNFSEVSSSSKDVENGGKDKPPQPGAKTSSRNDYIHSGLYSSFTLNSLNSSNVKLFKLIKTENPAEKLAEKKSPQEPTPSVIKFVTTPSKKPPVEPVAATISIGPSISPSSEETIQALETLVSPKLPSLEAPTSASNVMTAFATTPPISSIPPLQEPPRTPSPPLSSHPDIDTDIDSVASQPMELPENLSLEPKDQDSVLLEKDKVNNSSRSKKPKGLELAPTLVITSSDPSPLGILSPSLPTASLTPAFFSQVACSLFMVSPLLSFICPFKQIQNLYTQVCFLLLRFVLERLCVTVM
# Method in brief: as §1
# ETV2 = molecular target: T10, ETV2 (Homo sapiens, UniProt O00321 1-342); settings: protein: recombinant; tags: N-terminal GST; dsDNA, one strand shown
# T10 sequence: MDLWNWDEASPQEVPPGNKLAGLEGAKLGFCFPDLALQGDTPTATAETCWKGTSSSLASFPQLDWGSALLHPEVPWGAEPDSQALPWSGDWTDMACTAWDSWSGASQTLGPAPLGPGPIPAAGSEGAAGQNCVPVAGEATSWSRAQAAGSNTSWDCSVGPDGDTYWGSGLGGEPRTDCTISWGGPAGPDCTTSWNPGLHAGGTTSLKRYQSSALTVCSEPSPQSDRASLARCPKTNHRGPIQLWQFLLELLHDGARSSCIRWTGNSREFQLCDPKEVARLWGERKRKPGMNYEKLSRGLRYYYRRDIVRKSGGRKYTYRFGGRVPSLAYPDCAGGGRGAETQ
# Method in brief: as §1
# ELF3 = molecular target: T11, ELF3 (Homo sapiens, UniProt P78545 1-371); settings: protein: recombinant; tags: N-terminal GST; dsDNA, one strand shown
# T11 sequence: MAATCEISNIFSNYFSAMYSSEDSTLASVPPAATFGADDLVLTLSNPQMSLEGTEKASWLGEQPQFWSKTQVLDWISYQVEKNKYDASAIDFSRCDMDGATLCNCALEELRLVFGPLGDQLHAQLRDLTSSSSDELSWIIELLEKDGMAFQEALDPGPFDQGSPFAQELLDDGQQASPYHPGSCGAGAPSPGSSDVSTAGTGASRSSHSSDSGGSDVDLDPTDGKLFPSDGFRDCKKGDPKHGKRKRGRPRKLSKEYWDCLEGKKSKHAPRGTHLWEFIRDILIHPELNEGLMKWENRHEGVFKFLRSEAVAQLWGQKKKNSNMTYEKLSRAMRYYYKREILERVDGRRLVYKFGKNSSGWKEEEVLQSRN
# Method in brief: as §1
# CRX = CRX (Homo sapiens, UniProt O43186 1-299); settings: protein: recombinant; tags: N-terminal GST; dsDNA, one strand shown
# Method in brief: as §1
# ETV1 = ETV1 (Homo sapiens, UniProt P50549 1-477); settings: protein: recombinant; tags: N-terminal GST; dsDNA, one strand shown
# Method in brief: as §1
# Chain of SPIB (Q01892 whole entry): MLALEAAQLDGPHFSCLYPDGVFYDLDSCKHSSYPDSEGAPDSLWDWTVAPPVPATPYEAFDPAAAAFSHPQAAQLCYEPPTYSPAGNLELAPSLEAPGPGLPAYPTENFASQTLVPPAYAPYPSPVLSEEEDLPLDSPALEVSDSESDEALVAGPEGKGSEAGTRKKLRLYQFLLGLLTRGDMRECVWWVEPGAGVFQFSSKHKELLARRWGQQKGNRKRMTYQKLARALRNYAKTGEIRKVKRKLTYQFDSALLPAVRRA
# Chain of CRX (O43186 whole entry): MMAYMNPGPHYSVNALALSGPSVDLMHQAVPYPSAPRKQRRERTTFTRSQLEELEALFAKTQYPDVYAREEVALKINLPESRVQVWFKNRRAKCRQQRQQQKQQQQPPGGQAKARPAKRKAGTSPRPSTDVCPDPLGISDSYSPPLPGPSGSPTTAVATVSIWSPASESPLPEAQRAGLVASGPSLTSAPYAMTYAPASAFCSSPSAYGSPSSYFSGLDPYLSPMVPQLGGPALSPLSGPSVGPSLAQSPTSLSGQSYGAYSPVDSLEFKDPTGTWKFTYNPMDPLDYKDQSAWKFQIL
# Chain of ELF1 (P32519 whole entry): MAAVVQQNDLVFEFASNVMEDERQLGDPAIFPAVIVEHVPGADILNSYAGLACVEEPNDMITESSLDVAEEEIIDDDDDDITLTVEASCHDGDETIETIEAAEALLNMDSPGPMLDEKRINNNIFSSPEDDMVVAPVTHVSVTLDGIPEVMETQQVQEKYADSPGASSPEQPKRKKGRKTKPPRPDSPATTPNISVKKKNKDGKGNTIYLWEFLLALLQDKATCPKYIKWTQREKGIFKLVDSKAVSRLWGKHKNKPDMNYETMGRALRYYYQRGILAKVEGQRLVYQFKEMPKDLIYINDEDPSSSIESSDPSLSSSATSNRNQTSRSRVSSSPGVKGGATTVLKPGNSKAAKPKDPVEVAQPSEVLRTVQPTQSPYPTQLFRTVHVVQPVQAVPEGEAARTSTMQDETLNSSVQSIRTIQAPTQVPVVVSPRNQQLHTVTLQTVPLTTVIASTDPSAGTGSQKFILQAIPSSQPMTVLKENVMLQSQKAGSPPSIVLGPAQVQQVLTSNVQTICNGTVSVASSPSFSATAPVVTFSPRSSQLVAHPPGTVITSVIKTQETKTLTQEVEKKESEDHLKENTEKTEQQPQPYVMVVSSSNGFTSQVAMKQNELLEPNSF
# Chain of ETV1 (P50549 whole entry): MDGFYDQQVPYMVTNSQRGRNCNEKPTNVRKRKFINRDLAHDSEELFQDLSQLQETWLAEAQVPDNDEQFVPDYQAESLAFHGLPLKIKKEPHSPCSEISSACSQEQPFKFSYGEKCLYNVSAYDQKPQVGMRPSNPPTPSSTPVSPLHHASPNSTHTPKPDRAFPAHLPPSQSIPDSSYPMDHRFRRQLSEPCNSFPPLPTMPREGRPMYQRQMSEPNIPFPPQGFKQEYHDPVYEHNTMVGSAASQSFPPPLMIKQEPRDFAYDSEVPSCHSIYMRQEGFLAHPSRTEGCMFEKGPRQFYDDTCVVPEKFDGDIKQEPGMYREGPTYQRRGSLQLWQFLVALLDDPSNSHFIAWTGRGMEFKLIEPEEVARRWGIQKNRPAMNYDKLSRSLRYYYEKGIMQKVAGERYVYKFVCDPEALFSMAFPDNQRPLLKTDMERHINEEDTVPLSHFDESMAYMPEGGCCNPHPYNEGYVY
# Chain of HSF1 (Q00613 whole entry): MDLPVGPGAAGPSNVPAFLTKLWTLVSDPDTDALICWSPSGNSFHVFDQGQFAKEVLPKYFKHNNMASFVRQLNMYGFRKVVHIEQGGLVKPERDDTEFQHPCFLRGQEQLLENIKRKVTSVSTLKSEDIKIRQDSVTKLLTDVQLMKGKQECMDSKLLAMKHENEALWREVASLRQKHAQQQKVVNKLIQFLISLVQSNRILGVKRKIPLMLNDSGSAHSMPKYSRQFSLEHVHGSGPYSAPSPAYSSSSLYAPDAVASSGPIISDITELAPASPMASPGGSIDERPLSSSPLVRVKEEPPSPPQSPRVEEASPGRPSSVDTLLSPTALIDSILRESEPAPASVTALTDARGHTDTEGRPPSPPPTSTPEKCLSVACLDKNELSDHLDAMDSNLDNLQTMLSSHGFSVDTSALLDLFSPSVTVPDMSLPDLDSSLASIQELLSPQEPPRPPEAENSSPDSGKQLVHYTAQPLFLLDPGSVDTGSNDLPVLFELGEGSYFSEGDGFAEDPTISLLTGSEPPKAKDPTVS
# Chain of ELF4 (Q99607 whole entry): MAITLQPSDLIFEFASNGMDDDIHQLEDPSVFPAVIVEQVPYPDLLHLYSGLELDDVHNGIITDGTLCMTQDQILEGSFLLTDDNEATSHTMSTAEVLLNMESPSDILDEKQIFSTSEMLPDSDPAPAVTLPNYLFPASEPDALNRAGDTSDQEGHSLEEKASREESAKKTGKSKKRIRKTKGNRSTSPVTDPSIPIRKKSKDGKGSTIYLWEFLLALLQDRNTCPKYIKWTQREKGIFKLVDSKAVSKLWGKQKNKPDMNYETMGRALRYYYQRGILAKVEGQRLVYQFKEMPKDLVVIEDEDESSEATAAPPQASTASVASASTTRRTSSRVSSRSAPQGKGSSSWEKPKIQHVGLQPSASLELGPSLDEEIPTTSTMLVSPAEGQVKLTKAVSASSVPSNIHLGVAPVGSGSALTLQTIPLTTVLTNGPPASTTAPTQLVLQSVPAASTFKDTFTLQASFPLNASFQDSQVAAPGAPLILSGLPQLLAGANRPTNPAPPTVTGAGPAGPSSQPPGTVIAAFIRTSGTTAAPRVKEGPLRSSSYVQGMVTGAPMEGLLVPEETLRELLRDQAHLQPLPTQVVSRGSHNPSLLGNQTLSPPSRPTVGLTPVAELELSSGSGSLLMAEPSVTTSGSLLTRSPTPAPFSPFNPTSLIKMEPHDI
# Chain of ETV5 (P41161 whole entry): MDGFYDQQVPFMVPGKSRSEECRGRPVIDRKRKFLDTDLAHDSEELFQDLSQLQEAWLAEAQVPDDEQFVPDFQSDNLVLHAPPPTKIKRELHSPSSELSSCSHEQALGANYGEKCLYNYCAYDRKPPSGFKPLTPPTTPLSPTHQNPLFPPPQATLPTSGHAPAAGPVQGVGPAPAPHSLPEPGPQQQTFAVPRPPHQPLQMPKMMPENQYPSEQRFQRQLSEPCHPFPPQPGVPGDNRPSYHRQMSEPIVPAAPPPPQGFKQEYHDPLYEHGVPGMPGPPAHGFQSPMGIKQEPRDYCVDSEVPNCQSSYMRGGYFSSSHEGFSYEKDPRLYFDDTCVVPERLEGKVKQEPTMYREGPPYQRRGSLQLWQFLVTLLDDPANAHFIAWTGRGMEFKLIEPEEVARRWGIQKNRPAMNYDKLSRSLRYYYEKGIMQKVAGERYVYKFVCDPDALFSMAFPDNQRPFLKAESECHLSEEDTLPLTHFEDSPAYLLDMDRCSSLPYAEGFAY
sequence,measurement,setting,value
ACTAAA,binding signal,FLI1,"1.26 fold enrichment (6-mer frequency, TF over GST control)"
same,binding signal,ELK1,"1.22 fold enrichment (6-mer frequency, TF over GST control)"
same,binding signal,GABPA,"1.34 fold enrichment (6-mer frequency, TF over GST control)"
same,binding signal,ERG,"1.3 fold enrichment (6-mer frequency, TF over GST control)"
same,binding signal,ELF1,"1.32 fold enrichment (6-mer frequency, TF over GST control)"
same,binding signal,EHF,"1.21 fold enrichment (6-mer frequency, TF over GST control)"
same,binding signal,SPI1,"1.32 fold enrichment (6-mer frequency, TF over GST control)"
same,binding signal,SPIB,"1.28 fold enrichment (6-mer frequency, TF over GST control)"
same,binding signal,ELK3,"1.34 fold enrichment (6-mer frequency, TF over GST control)"
same,binding signal,FEV,"1.24 fold enrichment (6-mer frequency, TF over GST control)"
same,binding signal,ETV5,"1.24 fold enrichment (6-mer frequency, TF over GST control)"
same,binding signal,HSF1,"1.37 fold enrichment (6-mer frequency, TF over GST control)"
same,binding signal,SPIC,"1.14 fold enrichment (6-mer frequency, TF over GST control)"
same,binding signal,ELF4,"1.31 fold enrichment (6-mer frequency, TF over GST control)"
same,binding signal,ELK4,"1.4 fold enrichment (6-mer frequency, TF over GST control)"
same,binding signal,ETV2,"1.24 fold enrichment (6-mer frequency, TF over GST control)"
same,binding signal,ELF3,"1.33 fold enrichment (6-mer frequency, TF over GST control)"
same,binding signal,CRX,"1.6 fold enrichment (6-mer frequency, TF over GST control)"
same,binding signal,ETV1,"1.31 fold enrichment (6-mer frequency, TF over GST control)"
